Bioassay records (PubChem BioAssay)
Most compounds without a hit are left out; they make up all but 0.84% or so of the library.
NR5A2 inv ag – inverse agonists of human LRH-1 (NR5A2); O00482; HEK293T StAR-luciferase reporter, LRH-1 transfected, 24 h; inhibition, % at 3.6 µM; hit rate 0.13% among 360,000;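 active means inhibition above the mean inhibition of all tested compounds plus 3 SD, cut at about 73% in these data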
NCOA1 inh – inhibits human SRC1 coactivator. Q15788. HEK293 GAL4-SRC1 luciferase reporter, luminescence. inhibition, % at 3.6 µM. hit rate 0.12% among 360,000;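 active means inhibition above the campaign mean plus 3 SD, with each screening campaign given its own cutoff, cut at about 60% in these data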
SRC3 inh – inhibitors of human steroid receptor coactivator 3 (SRC3) | Q9Y6Q9 | HEK293 GAL4-SRC3 luciferase reporter, luminescence | inhibition, % at 3.6 µM | hit rate 0.17% among 360,000 | AID 588352;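 active means inhibition above a per-campaign cutoff, the mean of all compounds plus 3 SD, cut at about 60% in these data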;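 further: higher means less SRC3-driven luciferase light from the GAL4 reporter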
COUP-TFII inh – blocks human COUP-TFII nuclear receptor. P24468. HEK293T NGFI-A luciferase reporter, luminescence. inhibition, % at 8.6 µM. hit rate 0.7% among 370,000. AID 686940;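 active means inhibition above a per-plate cutoff, mean inhibition of test wells between control levels plus 3 SD, cut at about 38% in these data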;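 further: cells cotransfected with COUP-TFII expression vector driving the NGFI-A reporter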
NCOA2 inhibitor – inhibits human steroid receptor coactivator 2; hit rate 0.17% among 370,000; Q15596; inhibition, % at 9 µM; AID 651957; HEK293 GAL4-SRC2 luciferase reporter, luminescence;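 active means inhibition above the mean inhibition of all tested compounds plus 3 SD, set per campaign, cut at about 52% in these data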
VP16 Luc counter – VP16 inhibition counter-screen for COUP-TFII; shares compounds with COUP-TFII inh; HEK293 Gal4-VP16 luciferase reporter, luminescence; inhibition, % at 8.5 µM; hit rate 25% among 2,500; in the data active means inhibition above about 13%
NR2F2 inh conf – confirmation of human COUP-TFII (NR2F2) inhibitors. HEK293 NGFI-A luciferase reporter, luminescence. hit rate 45% among 2,500. inhibition, % at 8.5 µM. AID 687008. shares compounds with COUP-TFII inh;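 active means mean inhibition over three repeats above a set limit taken from the earlier primary screen, cut at about 38% in these data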
A number is an active result; n = inactive; x = not tested or not shown.

SMILES | NR5A2 inv ag | NCOA1 inh | SRC3 inh | COUP-TFII inh | NCOA2 inhibitor | VP16 Luc counter | NR2F2 inh conf
Cc1c(/C(O)=C2\C(=O)C(=O)N(CCN(C)C)C2c2ccco2)cnn1-c1ccccc1 (centres undefined) | n | n | n | n | n | x | x
CC[C@@H]1CCC[C@@H](O)[C@@H](C)C(=O)O[C@H](C)[C@@H](C)C/C=C(C)/C(OC)=C\C(=O)N(C)C([C@@H](C)CC)C(=O)N(C)[C@@H](C(C)C)C(=O)N(C)[C@@H](COC)C(=O)N2CCC[C@H]2C(=O)N(C)[C@@H](C(C)C)C(=O)N2CCC[C@H]2C(=O)O1 (some centres undefined) | 97.8 | 77.5 | 84.4 | 82.8 | n | 13.8 | 82.0
COc1ccc(/C=C2\SC(=S)N(CCCC(=O)N3CCCCC3CCO)C2=O)cc1 (centres undefined) | n | n | n | 54 | 77 | 42 | n
CN(C)CCNc1cccc2sc3ccc(O)cc3c(=O)c12 | n | n | n | n | n | x | x
Cc1oc(-c2cc(F)ccc2F)nc1CN1CCN(c2ncnc3ccccc23)CC1 | n | n | n | 43 | n | n | n
Cc1ccc(C(=O)Nc2ccncc2)cc1S(=O)(=O)N1CCCCC1 | n | n | n | 47 | n | n | n
Cc1ccccc1CN1CCN(C(=O)[C@H]2O[C@@H](n3cnc(C(N)=O)n3)[C@H](O)[C@@H]2O)CC1 | x | x | x | n | n | x | x
O=C(N[C@H](c1cccc(Br)c1)[C@@H]1CCCC=C1c1ccccc1)C(F)(F)F | x | x | x | n | n | x | x
NS(=O)(=O)OCCCc1ccccc1 | n | n | n | n | n | x | x
Cc1cc(C)n(CC(=O)NNC(=O)c2cccc(C(F)(F)F)c2)n1 | n | n | n | n | n | x | x
COc1cccc(CN(C)C(=O)CNC(=O)c2ccc(-c3ccccc3)cc2)c1OC | n | n | n | 58 | n | n | 47
Nc1ccc2c(c1)C(=O)C(=O)c1ccccc1-2 | 105 | 85 | 93 | 102 | 94 | 97 | 110
Nc1ccc(Oc2ccccc2-c2ccccc2)cc1 | n | n | n | 78.2 | 83.3 | 76.8 | 73.3
C[C@H](c1ccccc1)N1C[C@@H](COCc2ccccc2)Oc2cccc(Oc3ccc(C(C)(C)C)cc3)c2S1(=O)=O | x | x | x | n | n | x | x
O=C(CN1C(=O)c2ccccc2S1(=O)=O)c1ccc(OC(F)F)cc1 | n | n | n | x | x | x | x
On1ccccc1=S | n | n | n | 66 | n | 87 | 46
CC1=C(C(=O)OCc2ccc3c(c2)OCO3)C(c2ccccc2OCc2ccccc2)NC(=O)N1 (centres undefined) | n | n | n | n | n | x | x
CC1CCCCC12NC(=O)N(CC(=O)N1CCN(C(=O)c3ccco3)CC1)C2=O (centres undefined) | n | n | n | n | n | x | x
COc1ccc(C(=O)c2ccc([N+](=O)[O-])cc2)c(OC)c1OC | n | n | n | n | n | x | x
OCCCNc1ncnc2[nH]ncc12 | n | n | n | n | n | x | x
O=C(OC12CCCN(C1)/C(=C/c1cccnc1)C2)c1ccccc1 (centres undefined) | x | x | x | n | n | x | x
O=c1cc[nH]c2ccc(Cl)cc12 | n | n | n | n | n | x | x
Cc1ccc(C(=O)N2c3ccccc3N(Cc3ccccc3)C(=O)C2(C)C)cc1 | n | n | n | 51 | n | n | 47
Cc1cccc(NC(=O)CSc2nc3ccccc3c(=O)n2C)c1 | n | n | n | 41 | n | n | n
CCn1c(SCC(=O)N2CCN(c3ccccc3)CC2)nnc1-c1c[nH]c2ccccc12 | n | n | n | 46.2 | n | n | n
SMILES | NR5A2 inv ag | NCOA1 inh | SRC3 inh | COUP-TFII inh | NCOA2 inhibitor | VP16 Luc counter | NR2F2 inh conf
CCOc1ccc(-c2nnn(CC(=O)NCc3ccco3)n2)cc1 | n | n | n | n | n | x | x
O=C(NN=Cc1cccc(O)c1O)c1ccccc1 | n | n | n | n | n | x | x
CCn1cc(CCCC(=O)NCc2cccc(OC)c2)c2ccccc21 | n | n | n | 38 | n | n | n
O=c1cccc2c1c1cc[nH]c3ccc(=O)n2c31 | n | n | n | 45 | n | n | n
CN1OC[C@@H]2CN(Cc3ccc4c(c3)OCO4)[C@H](c3ccc(-n4ccnc4)cc3)C[C@@H]21 | x | x | x | n | n | x | x
CC(=O)N1CCN(c2ccc(N3CCN(C(C)=O)[C@H](C)C3)c(C)c2)[C@@H](C)C1 | x | x | x | n | n | x | x
Cc1cc2nc(C3CCCN(C(=S)Nc4ccccc4)C3)[nH]c2cc1C (centres undefined) | n | n | n | 48.9 | n | n | n
